# DAX1 inh-1 = DAX1 (NR0B1) inhibitors on StAR promoter, primary screen, cell-based, luminescence, SF-1 (NR5A1), full-length DAX-1. HEK293T StAR-luciferase reporter, SF-1/DAX-1 repression relief. inhibition, % at 6.8 µM. actives 1.1% (n = 370,000). AID 652010, 2013;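 active = inhibition above the mean over all tested compounds plus 3 SD, cut at about 3.6% in these data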;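 also: higher inhibition means more luminescence from relief of DAX-1 repression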
# DAX1 inh-2 = DAX1 (NR0B1) inhibitors, primary screen, cell-based, HEK293, Gal4-DAX1, luciferase luminescence; AID 504766, 2011; HEK293 Gal4-DAX1 luciferase reporter; inhibition, % at 6.75 µM; actives 0.99% (n = 340,000); Nuclear receptor subfamily 0 group B member 1 (Homo sapiens), P51843;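 active = inhibition above the mean over all tested compounds plus 3 SD, cut at about 4.2% in these data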;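 also: inhibition shows as a rise in luminescence from relieved DAX1 repression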
# ssDAF-12 act = S. stercoralis DAF-12 nuclear receptor activators, primary screen, cell-based, luminescence, HEK293, GRIP1 co-expression, lit1-tk-luc; Nuclear hormone receptor DAF-12 (Strongyloides stercoralis); activation, % at 6.8 µM; HEK293 ssDAF-12/GRIP1 lit1-tk-luc reporter; % of 3 µM dafachronic acid response; actives 1% (n = 370,000); AID 652126, 2013;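 active = activation above the mean over all tested compounds plus 3 SD, cut at about 0.9% in these data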
# AHR act = AHR activators, primary screen, cell-based, luminescence, luciferase reporter, human | actives 2.5% (n = 320,000) | AHR-responsive luciferase reporter cells | AID 2796, 2010 | activation, % at 5 µM | Aryl hydrocarbon receptor (Homo sapiens), P35869; in the data active = activation above about 47%
# hgDAF-12 ag = H. glycines DAF-12 receptor agonists, primary screen, cell-based, luminescence, HEK293, GAL4 fusion, UAS-luciferase | Nuclear hormone receptor DAF-12 (Heterodera glycines), GAL4 fusion | HEK293 GAL4-hgDAF12 UAS-luciferase reporter, agonist luminescence; normalized to butyrate control | activation, % at 6.8 µM | actives 1.8% (n = 370,000) | AID 687014, 2013;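 active = activation above a cutoff set at the mean of all screened compounds plus 3 SD, cut at about 10% in these data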
# hcDAF-12 act = H. contortus DAF-12 nuclear receptor activators, primary screen, cell-based, luminescence, HEK293, lit1-tk-luc reporter; HEK293 hcDAF-12 lit1-tk-luc reporter; 0% DMSO, 100% Δ7-dafachronic acid; activation, % at 6.8 µM; actives 1.4% (n = 370,000);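 active = activation above the mean of all tested compounds plus 3 SD, cut at about 5.5% in these data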
# A number is an active result; – = inactive; · = no result shown; ! = repeats disagree. Shown are actives, neighbours in structure and some others; about 5.7% of the full set was active somewhere.
SMILES,DAX1 inh-1,DAX1 inh-2,ssDAF-12 act,AHR act,hgDAF-12 ag,hcDAF-12 act
COC(=O)c1[nH]c2cc(C)ccc2c1NC(=O)CN1CCCc2ccccc21,–,–,–,67,–,–
c1ccc(Cn2cnc3ccccc32)cc1,–,–,–,–,13,–
COC(=O)c1ccc2nc(-c3ccc(Cl)cc3)c(Cc3ccccc3)n2c1,–,·,–,·,–,–
Cc1ccc(Cc2c(C3CCCCC3)nc3ccc(Cl)cn23)cc1,–,·,–,·,–,–
CN1CCN(/N=C/c2c3ccccc3c(Cl)c3ccccc23)CC1,–,–,–,57,–,–
Cc1cc(C(=O)N/N=C/c2cc(Br)ccc2OC(=O)c2ccccc2Cl)n[nH]1,–,–,–,64.7,–,–
CC(NC(=O)CCc1nnc(Cc2cccc(C(F)(F)F)c2)o1)C1CC1 (stereo not drawn),–,–,–,–,10,–
CCOC(=O)c1c(NC(=O)CSc2nc3ccc(C)cc3[nH]2)sc2c1CC(C)(C)NC2(C)C,–,–,–,–,–,–
O=C(N/N=C\C=C\c1ccc2c(c1)OCO2)c1cccnc1,–,–,–,68,–,–
S=c1[nH]nc(Nc2cccc(Cl)c2)s1,–,–,–,–,–,–
NCC(c1ccco1)c1c[nH]c2ccccc12 (stereo not drawn),–,–,–,·,–,6.1
O=C(Nc1ccccc1)c1nc[nH]c1C(=O)NCCN(CCNC(=O)c1[nH]cnc1C(=O)Nc1ccccc1)CCNC(=O)c1[nH]cnc1C(=O)Nc1ccccc1,–,–,–,–,–,–
CNC(=O)c1[nH]cnc1C(=O)Nc1cccc(OC)c1,–,–,–,57,–,–
COC(=O)/C=C/c1cnc[nH]1,–,–,–,–,–,–
Cc1ccc(NC(=O)CCn2c(=S)oc3ccccc32)cc1,–,–,–,–,–,–
CCCCc1c(C)c2ccc(OCC(C)=O)cc2oc1=O,–,–,–,–,11,–
Cc1ccc(C(=O)COC(=O)[C@@H](NC(=O)c2ccco2)C(C)C)s1,–,–,–,–,–,–
CC1CCN(C(=O)COC(=O)c2ccc3c(c2)OCCO3)CC1,–,–,–,–,–,–
Cc1ccc(F)cc1NC(=O)COC(=O)C1CC2CCCC(C1)C2=O (stereo not drawn),–,–,–,·,–,–
O=[N+]([O-])c1ccccc1C=CC=NN=Cc1ccccc1O,–,5.5,–,·,–,–
CC1CCN(C(=O)COC(=O)c2ccc3c(c2)OCO3)CC1,–,–,–,–,12,–
CCN1C(=O)/C(=c2\sc3nc(=O)c(Cc4ccccc4)nn3c2=O)c2ccccc21,–,–,–,–,–,–
O=S(=O)(c1ccccc1)N(CC(O)Cn1c2ccccc2c2ccccc21)c1ccccc1 (stereo not drawn),–,–,–,64,–,–
Cc1nn(-c2ccccc2)c(Cl)c1C(=O)N1CCN(C)CC1,–,9.1,–,–,–,–
CCOc1ncccc1C(=O)NCCCSc1ccccc1,–,–,–,–,–,–
SMILES,DAX1 inh-1,DAX1 inh-2,ssDAF-12 act,AHR act,hgDAF-12 ag,hcDAF-12 act
Cc1ccn2c(=O)nc(SCC(=O)NC3CCCC3)nc2c1,–,–,–,–,–,–
NS(=O)(=O)c1ccc(CCNc2ccccc2[N+](=O)[O-])cc1,–,–,–,–,–,–
O=C(Nc1cc(Cl)ccc1Cl)c1noc2c1CCCC2,–,–,–,75.1,–,–
COc1ccc(-c2c(-c3ccccc3OC)sc3ccccc23)cc1F,–,·,–,·,–,–
O=C(Cc1cccs1)N/N=C/C=C\c1ccco1,–,–,–,–,–,–
O=C(O)c1cccc(N/N=C/c2ccc(OC(F)(F)F)cc2)c1,–,–,–,–,–,–
N#Cc1ccccc1NC(=S)NC(=O)C1CCC1,–,4.3,–,·,–,–
Cc1ccccc1NCC(=O)N/N=C/c1ccc[nH]1,·,·,–,·,–,–
Cc1c(Cl)cccc1NC(=O)CSc1sc2c(O)cc(=O)[nH]c2c1C#N,–,4.4,–,–,–,–
CC(OC(=O)C1CCC1)C(=O)Nc1cc(Cl)cc(Cl)c1 (stereo not drawn),–,–,–,–,–,–
CCCOc1ccc(-c2c(C(=O)N/N=C(\C)c3cccnc3)nnn2-c2nonc2N)cc1,–,–,–,56,–,–
CSCC[C@H](NC(=O)c1cc([N+](=O)[O-])ccc1Cl)c1nc2ccccc2[nH]1,–,–,–,–,–,5.9
Cc1ccc(-c2[nH]ncc2/C=N/n2c(C)nc3ccccc3c2=O)cc1,–,–,–,61,–,–
Cc1cc2cc3c(cc2nc1SCC(=O)Nc1nc(C)c(C)s1)OCO3,–,–,–,92,–,–
Cc1ccc2c(C)c(C(=O)N(C)C(C)c3ccon3)oc2c1C (stereo not drawn),4.2,–,–,–,–,–
Cc1ccc2ncnc(Nc3ccc(C)c(C)c3)c2c1,–,–,–,50.2,–,–
O=C(Nc1cccc(Cl)c1)Nc1ccc(Cl)cn1,–,–,–,–,–,–
O=C(N/N=C/CCc1ccccc1)c1ccccc1,–,–,–,–,11,–
O=C(COC(=O)Cc1ccccc1F)NNC(=O)c1ccc([N+](=O)[O-])cc1,–,–,–,–,–,–
O=C(Nc1cccc(-c2cn3cccnc3n2)c1)c1ccco1,·,–,·,–,·,·
O=C(Nc1ccc(F)cc1)Nc1ccccc1F,–,–,–,–,11,–
CN(C)C(=O)N1CCN(c2nc(-c3ccccc3)cs2)CC1,–,4.6,–,–,–,–
COc1ncnc2c1ncn2CCCNCc1ccc2c(c1)OCO2,–,–,–,·,–,–
CCn1c(C(=O)O)c(CC(=O)N(C)c2ccc(OC)cc2OC)c2ccccc21,–,–,–,–,–,–
c1ccc(Cn2ccc(-c3cnc(-c4ccccc4)s3)n2)cc1,–,–,–,–,12,–
Cc1cc(NC(=O)C(C)Sc2nnc(NCc3ccco3)s2)no1 (stereo not drawn),–,–,–,–,–,–
C=CCN(CC=C)CC(O)CN(c1cc([N+](=O)[O-])ccc1OC)S(=O)(=O)c1ccccc1 (stereo not drawn),3.8,–,–,–,–,–
CCOC(=O)C1=C(C)C(c2ccc(OC)cc2OC)NC(=O)N1 (stereo not drawn),–,–,–,–,–,–
O=C(O)c1ccccc1SC1CC(=O)N(c2ccccc2)C1=O (stereo not drawn),–,–,–,–,–,6.0

# From PubChem BioAssay
